# From PubChem BioAssay (NCATS)
# Inconclusive results are not listed. Where a call stands in place of a potency, no number is given. The source made the active and inactive calls. Unless noted, calls come from the whole dose curve; as a rule, active = well fitted curve in the direction sought with a large enough effect; inconclusive = small, poorly fitted or top-dose-only effect, or another doubt; inactive = no such curve, though single readings can be large; an effect the other way counts as inactive or inconclusive.
# Key:
# [1] = biological target: Cytochrome P450 1A2 (Homo sapiens) (UniProt P05177); assay: p450-cyp1a2 (AID 410; calls by dose curve; note: potency is the fitted concentration of half-maximal effect)
# In short: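 Luminescent demethylation readout: Luciferin-ME (100uM, equal to Km) turned over by 20nM CYP1A2 for 60 min at room temperature after NADPH regeneration addition, following 10 min compound preincubation. Normalization used 57 uM furafylline as full inhibition.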
# [2] = biological target: Mitogen-activated protein kinase 10 (Mus musculus) (UniProt Q61831); assay: JNK3 AlphaScreen Assay (AID 530; active = well fitted curve in either direction with a large enough effect, not every such curve was filed as active;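 note: kinase came from lysate of stimulated human HepG2 cells; signal reports phosphorylation of biotinylated GST-cJun 1-79 at Ser73 with 10 µM ATP; series mostly up to about 57 µM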)
# In short: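 qHTS titrations with 15 min compound pre-incubation before adding ATP (10 uM final). Read-out: AlphaScreen of Ser73-phosphorylated biotin-GST-cJun using HepG2 lysate JNK3 activated by IL-1β and TNFα.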
# [3] = biological target: Cytochrome P450 3A4 (Homo sapiens) (UniProt P08684); assay: qHTS Assay for Activators of Cytochrome P450 3A4 (AID 885); note: nearly all actives have a fitted effect of over 65% in size
# In short: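 Human CYP3A4 dealkylates Luciferin-PPXE to luciferin, which luciferase detection converts to light. Substrate was at its KM (25uM), buffer 200mM KPO4, reaction 60 min at RT.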
# [4] = biological target: Cytochrome P450 2C19 (Homo sapiens) (UniProt P33261); assay: qHTS Assay for Inhibitors and Substrates of Cytochrome P450 2C19 (AID 899); note: potency is the fitted concentration of half-maximal effect; nearly all actives have a fitted effect of over 60% in size
# In short: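 5nM enzyme + 10uM Luciferin-H EGE (=KM), 50mM KPO4; cpd pin-transferred, 10 min 37C; NADPH regen, 60 min 37C; stopped w/ luciferin detection reagent, 20 min; luminescence. Normalized to 57uM ketoconazole (AC100).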
# [5] = biological target: Cytochrome P450 2C9 (Homo sapiens) (UniProt P11712); assay: qHTS Assay for Inhibitors and Substrates of Cytochrome P450 2C9 (AID 883); note: potency is the fitted concentration of half-maximal effect; nearly all actives have a fitted effect of over 60% in size
# In short: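 Inhibition of CYP2C9 is scored as loss of luminescence, with 57uM sulphaphenazole defining 100% inhibition. Substrate Luciferin-H is used at 100uM, equal to its KM; enzyme at 10nM in 25mM KPO4, 60 min at 37C with NADPH regeneration.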
# Chain of Cytochrome P450 3A4 (Homo sapiens) (P08684 whole entry, looked up): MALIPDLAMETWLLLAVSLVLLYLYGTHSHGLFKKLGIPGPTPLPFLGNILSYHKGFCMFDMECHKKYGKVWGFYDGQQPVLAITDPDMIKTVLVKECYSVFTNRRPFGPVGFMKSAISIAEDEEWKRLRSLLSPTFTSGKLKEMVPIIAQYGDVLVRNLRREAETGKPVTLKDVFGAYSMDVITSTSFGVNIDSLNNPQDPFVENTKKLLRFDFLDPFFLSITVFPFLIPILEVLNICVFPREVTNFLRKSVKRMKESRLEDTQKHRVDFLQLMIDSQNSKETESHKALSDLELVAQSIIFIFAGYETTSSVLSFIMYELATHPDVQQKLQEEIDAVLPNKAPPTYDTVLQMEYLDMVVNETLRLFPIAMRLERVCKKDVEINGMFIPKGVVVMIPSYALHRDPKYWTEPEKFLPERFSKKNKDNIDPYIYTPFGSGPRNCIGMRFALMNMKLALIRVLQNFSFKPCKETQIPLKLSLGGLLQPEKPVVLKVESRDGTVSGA
# Chain of Cytochrome P450 1A2 (Homo sapiens) (P05177 whole entry, looked up): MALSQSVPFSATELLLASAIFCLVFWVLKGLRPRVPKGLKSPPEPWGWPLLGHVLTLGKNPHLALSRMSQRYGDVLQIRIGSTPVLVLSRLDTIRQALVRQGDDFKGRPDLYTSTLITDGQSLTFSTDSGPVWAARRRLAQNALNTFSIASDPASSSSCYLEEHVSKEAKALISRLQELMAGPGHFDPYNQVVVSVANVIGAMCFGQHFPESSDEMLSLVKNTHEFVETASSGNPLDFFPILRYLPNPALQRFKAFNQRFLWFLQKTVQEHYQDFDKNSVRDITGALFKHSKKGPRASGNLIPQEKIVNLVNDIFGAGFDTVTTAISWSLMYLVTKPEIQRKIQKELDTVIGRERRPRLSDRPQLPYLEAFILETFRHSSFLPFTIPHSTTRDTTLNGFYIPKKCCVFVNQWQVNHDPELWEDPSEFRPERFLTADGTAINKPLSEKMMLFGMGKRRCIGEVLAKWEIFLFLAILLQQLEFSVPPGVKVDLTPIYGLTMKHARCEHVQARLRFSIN
# Chain of Cytochrome P450 2C19 (Homo sapiens) (P33261 whole entry, looked up): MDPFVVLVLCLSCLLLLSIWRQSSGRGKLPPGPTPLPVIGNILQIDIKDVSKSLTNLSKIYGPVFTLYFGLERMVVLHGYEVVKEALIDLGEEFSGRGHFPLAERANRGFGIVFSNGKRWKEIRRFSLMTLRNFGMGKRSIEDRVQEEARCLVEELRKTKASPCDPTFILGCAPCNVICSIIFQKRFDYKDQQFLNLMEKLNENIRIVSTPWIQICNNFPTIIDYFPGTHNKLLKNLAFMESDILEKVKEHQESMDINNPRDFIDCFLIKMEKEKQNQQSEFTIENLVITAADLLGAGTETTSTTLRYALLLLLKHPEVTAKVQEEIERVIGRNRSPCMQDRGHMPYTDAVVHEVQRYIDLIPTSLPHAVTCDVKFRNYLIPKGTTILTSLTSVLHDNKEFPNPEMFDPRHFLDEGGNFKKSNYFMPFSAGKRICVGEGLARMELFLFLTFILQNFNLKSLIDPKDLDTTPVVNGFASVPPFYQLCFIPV
# Chain of Cytochrome P450 2C9 (Homo sapiens) (P11712 whole entry, looked up): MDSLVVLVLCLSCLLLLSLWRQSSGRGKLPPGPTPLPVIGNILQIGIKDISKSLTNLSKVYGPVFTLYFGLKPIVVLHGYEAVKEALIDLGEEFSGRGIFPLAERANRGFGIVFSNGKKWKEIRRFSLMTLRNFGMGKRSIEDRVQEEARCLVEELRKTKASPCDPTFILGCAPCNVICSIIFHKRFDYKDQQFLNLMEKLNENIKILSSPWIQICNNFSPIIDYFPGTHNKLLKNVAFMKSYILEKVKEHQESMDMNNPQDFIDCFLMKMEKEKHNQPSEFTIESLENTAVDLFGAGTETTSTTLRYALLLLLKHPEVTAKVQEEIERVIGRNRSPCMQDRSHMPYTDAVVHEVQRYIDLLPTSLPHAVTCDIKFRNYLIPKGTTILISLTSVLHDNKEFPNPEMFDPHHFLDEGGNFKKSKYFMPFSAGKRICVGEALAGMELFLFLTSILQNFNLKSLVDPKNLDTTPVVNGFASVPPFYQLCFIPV
Structure (SMILES),Potency [1],Potency [2],Potency [3],Potency [4],Potency [5]
C[C@@H](C(=O)NCCF)[C@H]1C[C@]1(C)[C@H](NC(=O)OCc1ccccc1)c1ccccc1,15.8 µM (active),inactive,inactive,1.26 µM (active),–
COC(=O)[C@@]1(Cc2ccccc2)[C@@H]2C(=CC(=O)[C@H]2CC(=O)C(=O)N(C)C)CN1C(=O)c1ccccc1,inactive,–,inactive,–,–
CCC/C=C(\CCC)C(NC(=O)C(C)(C)C)c1ccc(C(=O)OC)cc1 (configuration not stated),inactive,–,inactive,–,–
CCC/C=C(\CCC)C(NS(=O)(=O)c1ccc(C(F)(F)F)cc1)c1ccc(C(=O)OC)cc1 (configuration not stated),inactive,–,inactive,2.51 µM (active),3.16 µM (active)
